Assay outcomes: PubChem, The Scripps Research Institute Molecular Screening Center
DAX1 inh-1: blocks DAX1 repression of SF-1 activated StAR promoter | AID 652010 | inhibition, % at 6.8 µM | hit rate 1.1% among 370,000 | HEK293T StAR-luciferase reporter, SF-1/DAX-1 repression relief;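 active = inhibition above the mean over all tested compounds plus 3 SD, cut at about 3.6% in these data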;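 also: 0% = DAX-1 cells with DMSO and 100% = cells lacking DAX-1 with DMSO; higher inhibition means more luminescence from relief of DAX-1 repression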
DAX1 inh-2: NR0B1 (DAX1) inhibition. P51843. HEK293 Gal4-DAX1 luciferase reporter, luminescence. inhibition, % at 6.75 µM. hit rate 0.99% among 340,000. AID 504766;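 active = inhibition above the mean over all tested compounds plus 3 SD, cut at about 4.2% in these data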;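 also: 0% = DAX1-transfected cells with DMSO and 100% = empty-vector control cells with DMSO; inhibition shows as a rise in luminescence from relieved DAX1 repression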
Target sequence (P51843 207-470 limits assumed): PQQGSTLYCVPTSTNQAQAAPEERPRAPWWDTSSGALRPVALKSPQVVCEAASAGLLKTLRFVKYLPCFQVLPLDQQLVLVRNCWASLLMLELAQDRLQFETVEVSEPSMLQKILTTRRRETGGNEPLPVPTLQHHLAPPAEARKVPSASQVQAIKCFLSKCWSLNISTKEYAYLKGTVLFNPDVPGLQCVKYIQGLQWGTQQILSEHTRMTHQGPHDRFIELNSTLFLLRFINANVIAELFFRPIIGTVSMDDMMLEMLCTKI
hcDAF12 agonist: activates DAF-12 receptor from parasite H. contortus; hit rate 1.4% among 370,000; AID 652067; HEK293 hcDAF-12 lit1-tk-luc reporter, luminescence; 0% DMSO, 100% Δ7-dafachronic acid; activation, % at 6.8 µM;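 active = activation above the mean of all tested compounds plus 3 SD, cut at about 5.5% in these data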;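 also: 100% = response to 3 µM Δ7-dafachronic acid high control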
hgDAF12 agonist: hgDAF-12 agonism, primary luciferase screen. HEK293 GAL4-hgDAF12 UAS-luciferase reporter, agonist luminescence; normalized to butyrate control. activation, % at 6.8 µM. hit rate 1.8% among 370,000;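 active = activation above a cutoff set at the mean of all screened compounds plus 3 SD, cut at about 10% in these data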;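 also: 0% = DMSO wells and 100% = sodium butyrate wells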
ssDAF-12 act: S. stercoralis DAF-12 activation, primary screen; HEK293 ssDAF-12/GRIP1 lit1-tk-luc reporter, luminescence; % of 3 µM dafachronic acid response; activation, % at 6.8 µM; hit rate 1% among 370,000; AID 652126;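 active = activation above the mean over all tested compounds plus 3 SD, cut at about 0.9% in these data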;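 also: 0% = DMSO-only wells and 100% = 3 µM delta7-dafachronic acid wells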
* hit, by the source's call; / = no result given. Compounds with a hit are over-represented: about 4.1% of the library has one in this group of screens.

SMILES	DAX1 inh-1	DAX1 inh-2	hcDAF12 agonist	hgDAF12 agonist	ssDAF-12 act
O=C(Cn1ncc(N2CCOCC2)c(Cl)c1=O)c1ccc(Cl)cc1	0	5.4*	0	0	-1
CCOc1ccc(NC(=S)c2ccc3ccccc3n2)cc1	0	0	4	2	1.0*
COCc1[nH]nc2c1C(c1ccccc1)N(Cc1ccccc1)C2=O (stereo not given)	0	/	2	-4	-1
CC(=O)N1CCc2cc(S(=O)(=O)NCCC(=O)N(C)C3CCCCC3)ccc21	-1	/	-1	0	-2
N#Cc1ccc2nc(-c3ccc(CN4CCC(c5nc6ccccc6[nH]5)CC4)cc3)c(-c3ccccc3)nc2c1	-3	/	-3	-2	-2
N=C1C(=O)OCC1c1ccccc1NC(=O)Nc1ccccc1 (stereo not given)	1	7.1*	4	-1	0
Cc1ccc(-c2nc3c(Cl)cc(Cl)cc3c(=O)n2O)cc1	0	1	6.0*	0	0
CC(C)(C)c1ccc(-c2noc(CCC(=O)NC3CC3)n2)cc1	/	/	-7	-12	-3
Cc1ccsc1/C=N\NC(=O)c1n[nH]c2c1CCC2	1	-2	6.0*	10	1.0*
S=C(Nc1ccccc1)OCCN1CCCC12CCC(c1ccccc1)CC2 (stereo not given)	/	/	1	2	-1
Cn1c(=O)c2c(ncn2Cc2ccc(O)c([N+](=O)[O-])c2)n(C)c1=O	-2	/	0	0	-2
NC(Cc1ccc(O)cc1)C(=O)NN=Cc1ccccc1Cl (stereo not given)	2	/	0	4	0
CN(C)CCSc1nnc2[nH]c3ccccc3c2n1	1	0	3	3	1.1*
CCc1ccc(NC(=S)N2CCCCCCC2)cc1	3	1	0	11*	0
CC(/C=N/NC(=O)Cn1cnc2ccccc21)=C\c1ccccc1	0	-1	-3	-3	8.4*
ClCc1cc2ccccc2nc1Cl	0	-1	3	2	-1
CCOc1ccc(-n2c(SCC(=O)Nc3ccc(S(=O)(=O)Nc4nccs4)cc3)nnc2-c2ccccc2)cc1	-1	/	0	2	-1
COC(=O)[C@]12C[C@H](CC(=O)N3CCC(c4ccccc4)CC3)C(=O)N(Cc3cccc4ccccc34)C1=C[C@H](C1CCCC1)O[C@@H]2C	-1	/	1	4	-1
COc1cc2sc(NC(=O)c3ccco3)nc2cc1Cl	2	6.7*	5	12*	0
COc1ccccc1CC(=O)NCC(c1ccco1)N1CCCCC1 (stereo not given)	1	4.6*	-2	3	-2
Cc1ccccc1CN1CCCCC(NC(=O)c2ccc(Br)cc2)C1=O (stereo not given)	-4	/	-6	-2	-2
COc1ccc(C=Nc2cccnc2N)cc1	/	1	/	/	/
Cc1cccc(NC(=O)[C@@H]2CCCN2C2=NS(=O)(=O)c3ccccc32)c1C	-1	4.4*	0	4	-1
Cc1cc(O)c(NC(=O)c2ccc(Br)o2)cc1C	1	0	5.8*	13*	2.1*
CCCCCCNC(=O)c1c(N)[nH]c(C(=O)c2ccccc2)c1-c1ccc(O)cc1	/	/	-3	-2	-2
SMILES	DAX1 inh-1	DAX1 inh-2	hcDAF12 agonist	hgDAF12 agonist	ssDAF-12 act
Cc1cc(N2CCN(C(=O)OC(C)(C)C)C[C@H]2C)ccc1N1CC[C@@H](O)C1	-3	/	0	-4	-1
COc1ccc(NC(=O)c2cc(C(C)C)on2)c(OC)c1	3	1	6.4*	8	-1
CCCOC1CCCN(C(=O)CCc2nnc(Cc3cccc(C)c3)o2)C1 (stereo not given)	1	3	3	11*	-1
CC(C)NC(=O)NC(=O)COC(=O)CCCSc1nc2ccccc2s1	0	7.4*	0	-1	0
COC(=O)[C@]12C[C@H](CC(=O)NCCc3ccccc3OC)C(=O)N(CCc3ccc(OC)c(OC)c3)C1=C[C@H](C(C)C)O[C@@H]2C1CC1	-1	/	-2	-2	-1
Cc1ccc(NC(=O)c2cnccn2)cc1C	2	4.6*	3	11*	0
O=C1c2[nH]nc(-c3ccccc3)c2C(c2ccc(F)cc2)N1Cc1ccccc1 (stereo not given)	0	/	0	-1	-1
C=CCCC(=O)N1CCC(C(=O)NC2CCCc3ccccc32)CC1 (stereo not given)	0	/	-4	3	-1
O=C(c1ccc(Cl)cc1)c1cnc(-c2ccccc2)s1	0	1	0	0	-1
Cc1csc(=NC(=O)c2ccccc2)n1C	2	1	3	10	1
CCOC(=O)C1=C(C)C(c2ccc(OC)cc2OC)NC(=O)N1 (stereo not given)	0	0	0	-1	-1
O=C(NCC(O)c1ccccc1)c1cccs1 (stereo not given)	1	3	2	12*	0
CCCCn1c(N)c(N(CC)C(=O)C2=COCCO2)c(=O)[nH]c1=O	3.9*	1	0	2	0
O=C(N/N=C/c1c(Cl)cccc1Cl)c1n[nH]c2c1CCCC2	1	-1	-1	8	-2
C[C@H]1C(=O)CC[C@@]23CCCN2C(=O)CCC[C@@H]13	/	/	-1	-1	-2
CC(=O)C1=C(O)C(=O)N(CCc2c[nH]c3ccccc23)C1c1cccc(O)c1 (stereo not given)	0	-1	5.7*	0	0
O=C1NC(=Nc2ccccc2)S/C1=C\c1cccs1	0	1	5	7	1.4*
Fc1ccc(-c2nnc(NC3=NCCCCC3)o2)cc1	0	-4	2	-4	-2
Cc1cc(C)n(-c2nc3ccccc3s2)n1	0	0	-1	6	-1
O=C(CSc1ccccc1)Nc1ccc(N2CCOCC2)c(F)c1	4.4*	2	1	5	0
N#Cc1ccccc1COC(=O)c1cc(=O)c2ccccc2o1	0	2	6.4*	2	-1
CCCCc1c(-c2ccccc2OC)ncn1Cc1ccc(F)c(F)c1	0	/	0	-2	-1
Clc1ccc(-c2nc3cc(CN4CCCCC4)ccc3o2)cc1	1	3	3	11*	0
O=C(CCc1nc2ccccc2s1)Nc1ccccc1	-1	-1	-1	-1	-1
O=C(CNC(=O)c1ccc(Cl)cc1)OCc1nc2ccccc2s1	0	-1	6.2*	9	0
O=C(Nc1ccc2c(c1)OCO2)OC1CCC12CCC(c1ccccc1)CC2 (stereo not given)	0	/	3	6	-1
N#C/C(=C(\O)Cc1ccccc1)c1nc2ccccc2[nH]1	-1	2	-1	0	-1
